Results reported in PubChem BioAssay AID1981 (Southern Research Specialized Biocontainment Screening …, 2009).
Among all 2,200 compounds or so, about 480 (22%) were called active. The rule behind the calls is not given here. These entries were drawn from the full list. Entries with a potency or affinity are not part of this list.

test: S. Typhimurium GFP fluorescence modified counterscreen for PhoP regulon inhibitor project dose response (AID 1981); details: 4 h; series mostly up to 150 µM

SMILES	outcome
N#Cc1nc(-c2cccs2)oc1NCCCN1CCOCC1	inactive
c1ccc(Nc2cc(Nc3ccccc3)[nH]n2)cc1	inactive
Oc1c(Br)cc(Br)cc1C=NCc1ccccc1	inactive
Cc1ccc(-n2sc3ccccc3c2=O)cc1S(=O)(=O)N1CCCCC1	inactive
Cc1ccc(C)c(-c2nc3ccc(N)cc3[nH]2)c1	inactive
c1ccc(CCNc2nc3ccccc3s2)cc1	inactive
CC(=O)Nc1ccc(C(=O)N2CCN(C(=O)c3ccco3)CC2)cc1	inactive
Cc1cccnc1N(C(=O)Nc1ccccc1)C1=NCC(C)(C)S1	inactive
CN1C(=O)/C(=C/c2cccn2-c2ccc3ccccc3c2)C(=O)NC1=S	inactive
CCOc1cc(/C=C2/NC(=O)N(CC(=O)Nc3cccc(C)c3)C2=O)ccc1OC	inactive
COc1ccc(C(C)C)cc1S(=O)(=O)Nc1ccc(Cl)cn1	inactive
Cc1ccc2[nH]c3c(=O)n(CCc4cnc[nH]4)cnc3c2c1	inactive
c1ccc(-n2cnc3cc(NCc4ccncc4)ccc32)cc1	inactive
Cc1[nH]c2ccccc2c1C1=CCNCC1	inactive
CCOC(=O)C1CCCN(C(=O)c2sc3nc(C)nc(N4CCOCC4)c3c2C)C1 (configuration not stated)	inactive
Cc1cc(C(=O)COC(=O)CNC(=O)c2ccco2)c(C)n1Cc1ccco1	inactive
CN(C)c1ccc(/C=N/c2cc(-c3ccccc3)nn2-c2ccccc2)cc1	inactive
Cc1ccc(N2C(=O)CC(n3ccnc3)C2=O)cc1C (configuration not stated)	inactive
Cc1cc(NC(=O)c2cnn3cccnc23)no1	inactive
COc1ccc(-c2cc(C(=O)Nc3cc(C)n(Cc4ccc(Cl)cc4)n3)no2)cc1OC	inactive
O=C(NCCSCc1ccccc1)c1ccc(F)cc1	inactive
COC(=O)CN1C(c2ccc(OC)cc2)=Nc2ccc(Cl)cc2C1c1ccccc1 (configuration not stated)	inactive

SMILES	outcome
Cc1ccc(-c2cc(C(=O)Nc3nccs3)c3ccccc3n2)o1	inactive
Nc1nc(N2CCN(C/C=C/c3ccccc3)CC2)nc2ccccc12	inactive
O=C(O)CCC(=O)NCC1OCCc2ccccc21 (configuration not stated)	inactive
COC(=O)c1cn(C(=O)c2cccs2)c2ccccc12	inactive
Cc1cc(/C=N\NC(=O)c2cccs2)c(C)n1-c1ccc2ncccc2c1	inactive
COc1c(/C=N/Nc2nc(N3CCCCC3)nc(N3CCCCC3)n2)cccc1[N+](=O)[O-]	inactive
Cc1nc2ccccn2c1C(=O)N/N=C/c1ccccc1[N+](=O)[O-]	inactive
CCOC(=O)C(NC(=O)CC)(Nc1ccc(C(O)(C(=O)OCC)C(F)(F)F)cc1C)C(F)(F)F (configuration not stated)	inactive
CN(C(=O)c1ccc2c(c1)OCO2)C1(C(=O)NC2CCCCC2)CCCCC1	inactive
O=C(CSc1nnc(Cc2ccccc2)o1)NCCc1ccccc1	inactive
Cc1ccc(CNc2oc(-c3cccs3)nc2C#N)cc1	inactive
COc1cccc2[nH]c3c(N4CCC(C)CC4)ncnc3c12	inactive
NCCCC[C@H]1CN=C(N)N1CCC12CC3CC(CC(C3)C1)C2	inactive
COCC(=O)N=Nc1c(O)[nH]c2ccccc12	inactive
C(=N\N1CCN(C2c3ccccc3-c3ccccc32)CC1)/c1cccs1	inactive
Cc1ccc(C(=O)Oc2ccc(C(=O)COC(=O)c3cnccn3)cc2)cc1	inactive
O=[N+]([O-])c1ccc(CNC2CCCc3ccccc32)cc1 (configuration not stated)	inactive
COc1cc(C2Nc3cccc4cccc(c34)N2)cc(OC)c1O	inactive
CCOC(=O)CCCc1c[nH]c2ccccc12	inactive
COc1ccc(-n2c(C)cc(C(=O)Cn3nc(C(=O)O)c4ccccc4c3=O)c2C)cc1	inactive
NNc1nc2c(-c3cccc(C(F)(F)F)c3)nnn2c2ccccc12	inactive
O=C(Nc1ccc(Br)cc1)c1ccc(F)c(S(=O)(=O)NCc2cccs2)c1	inactive

SMILES	outcome
Cc1cc(C)cc(CC(Cc2nc3ccccc3[nH]2)c2nc3ccccc3[nH]2)c1 (configuration not stated)	inactive
O=C(/C=C/c1ccco1)NC(=S)Nc1ccc(N2CCCC2)cc1	inactive
Cc1cc2ncn(C3CC(=O)N(Cc4ccc(N5CCCC5=O)cc4)C3=O)c2cc1C (configuration not stated)	inactive
O=C(NC(=Nc1ccccc1)N1CCOCC1)Nc1ccccc1	inactive
Cc1ccc(NC(=O)NCC2CCN(Cc3cccc(Cl)c3)CC2)cc1Cl	inactive
Cc1ccc(NC(=O)c2cc(S(=O)(=O)N3CCC4(CC3)OCCO4)ccc2F)cc1	inactive
COc1ccc(-c2cc(-c3ccc(OC)c(OC)c3)n[nH]2)c(O)c1	inactive
COc1ccc(-c2ccc(C#N)c(SCC(=O)NCCc3ccccc3)n2)cc1OC	inactive
Cc1cc(C)n2c(SCC(=O)NCc3ccco3)nnc2n1	inactive
Cc1ccc(C(=O)C2COC(=O)C2)cc1 (configuration not stated)	inactive
COc1ccc(C2COC(=O)C2=N)c(NC(=O)c2ccc(Cl)cc2)c1 (configuration not stated)	inactive
COc1ccc(OC)c(C(C(=O)NCc2ccco2)N(C(=O)Cn2nnc3ccccc32)C(C)C)c1 (configuration not stated)	inactive
Cc1ccc(NC(=O)COc2ncnc3c(Cl)cc(Cl)cc23)cc1[N+](=O)[O-]	inactive
O=C(NCc1cccnc1)c1ccc(Cl)cc1[N+](=O)[O-]	inactive
Cc1ccc(C)c(NC(=S)NCCSc2ccc(Cl)cc2)c1	inactive
O=C1c2cccc(OCC(=O)N3N=C(c4cccs4)CC3c3ccc(F)cc3)c2CCN1Cc1cccnc1 (configuration not stated)	inactive
Cc1ccc(NS(=O)(=O)c2ccc(N3C(=O)CCC3=O)cc2)cc1	inactive
CCOc1ccc(NC(=O)Nc2cccs2)cc1	inactive
CC(C)CCNC(=O)C12CN(Cc3ccccc3)CC1C(c1cccc([N+](=O)[O-])c1)=NO2 (configuration not stated)	inactive
O=C(Nc1cc(C(F)(F)F)ccc1Cl)C(NCc1ccccc1)c1ccccc1 (configuration not stated)	inactive
Cc1oc(CC(C)C)c(CN)c1C(=O)O	inactive
CCOC(=O)C1=C(C)NC(=O)NC1c1c(OCC(=O)N2CCCCC2)ccc2ccccc12 (configuration not stated)	inactive

SMILES	outcome
COc1ccc(C2=NOC(C(=O)Nc3ccc(C)cc3)C2)cc1OC (configuration not stated)	inactive
Cc1cc([N+](=O)[O-])cc2ncccc12	inactive
C=CCn1c(SCCOc2ccc(OC)cc2)nnc1C(C)NC(=O)c1ccc(OC)cc1 (configuration not stated)	inactive
COc1ccc(-n2c(CNc3ccc(C)cc3)nnc2SCc2ccccc2)cc1	inactive
Cc1ccc2nc(SCC(=O)c3c(C)[nH]c4ccccc34)[nH]c2c1	inactive
CCOC(=O)c1c(-c2ccc(C)o2)csc1N	inactive
CCOC(=O)c1ccccc1C(=O)N1CCOCCOCCOCC1	inactive
O=C1N2CCCc3cccc(c32)C12Nc1ccccc1S2 (configuration not stated)	inactive
N/C(=N\OC(=O)c1cccs1)C1(c2ccc(Cl)cc2Cl)CC1	inactive
Nc1c(C(=O)Nc2ccc(F)cc2)sc2nc(-c3ccco3)ccc12	inactive
CCOc1ccc(N/C=C/C(=O)c2ccc(OC)cc2)c([N+](=O)[O-])c1	inactive
CCCCOC(=O)CSc1nc2c(c(=O)[nH]c(=O)n2C)n1C/C=C(\C)Cl	inactive
CCCCCCOC(=O)Sc1nc2ccccc2o1	inactive
O=S1(=O)C=CC(Nc2ccccc2)C1 (configuration not stated)	inactive
C=CCNC(=O)C(=O)NN=C1CCN(C)CC1	inactive
COc1cccc(C(=O)Oc2c(CN3CCOCC3)cc(Cl)c3cccnc23)c1	inactive
COc1ccc2nc(NC(=O)C3CCCN3S(=O)(=O)c3ccc(C)cc3)sc2c1 (configuration not stated)	inactive
c1ccc2[nH]c(CSc3nccs3)nc2c1	inactive
CC(=O)c1ccc(NC(=S)NC(NC(=O)c2ccco2)C(Cl)(Cl)Cl)cc1 (configuration not stated)	inactive
CN(C)c1ccc([C@@H]2[C@@H]([N+](=O)[O-])[C@H]3C=Cc4ccccc4N3[C@H]2C(=O)c2ccc(Cl)cc2)cc1	inactive
O=C(O)c1cc(O)c2c(c1)[C@@H]([C@H]1c3cc(C(=O)O)cc(O)c3C(=O)c3c(O[C@@H]4O[C@H](CO)[C@@H](O)[C@H](O)[C@H]4O)cccc31)c1cccc(OC3O[C@H](CO)[C@@H](O)[C@H](O)[C@H]3O)c1C2=O (some centres not stated)	inactive
O=C(CCN1C(=O)C2C3C=CC(C3)C2C1=O)N1CCN(c2cccc(Cl)c2)CC1 (configuration not stated)	inactive

SMILES	outcome
CCCOc1ccc(C2NC(=S)NC(c3ccccc3)=C2C(=O)Nc2ccc(C)cc2)cc1OC (configuration not stated)	inactive
CCOC(=O)c1c(C)[nH]c(C)c1C(=O)COC(=O)/C=C/c1cccc(F)c1	inactive
c1ccc2c3c([nH]c2c1)-c1[nH]ncc1CC3	inactive
COc1ccc(CCN2CC3=C(C2=O)C(c2ccccc2)NC(=O)N3C)cc1OC (configuration not stated)	inactive
CC1CCN(S(=O)(=O)c2cccc(C(=O)N(C)C3CCS(=O)(=O)C3)c2)CC1 (configuration not stated)	inactive
COc1ccc(O)c(/C=c2/sc3nc4cc(C)c(C)cc4n3c2=O)c1	inactive
CC(=O)Nc1cccc(OCC(=O)Nc2ccc(F)cc2)c1	inactive
O=C1CSc2ccccc2N1Cc1ccc(F)cc1	inactive
CN1CCN(C(c2cccc(C(F)(F)F)c2)c2nnnn2C(C)(C)C)CC1 (configuration not stated)	inactive
COc1ccccc1N1CCN(C(CNS(=O)(=O)c2ccccc2)c2cccnc2)CC1 (configuration not stated)	inactive
CC(=O)c1cccc(NC(=O)Nc2cc3sccc3n2C)c1	inactive
O=C(CN1C(=O)COc2ccccc21)Nc1ccc(F)cc1	inactive
O=C(O)C1CC=CCC1C(=O)NC12CC3CC(CC(C3)C1)C2 (configuration not stated)	inactive
CSCCC(NC(=O)c1cccc(C)c1)C(=O)OCC(=O)NC(=O)c1cccn1C (configuration not stated)	inactive
CCOC(=O)C1=C(c2ccccc2)N=C2SCC(=O)N2C1c1ccc(O)c(OC)c1 (configuration not stated)	inactive
COC(=O)Cn1cc(C(=O)c2ccco2)c2ccccc21	inactive
CCCCn1cnc2sc(-c3ccccc3)cc2c1=O	inactive
Cc1cc2oc(=O)cc(CSc3nc(N)cc(N)n3)c2cc1C	inactive
CC1CCN(c2ccc(NC(=S)NC(=O)c3ccc(-c4cccc([N+](=O)[O-])c4)o3)cc2)CC1	inactive
